Source: ChEMBL document CHEMBL1961873, “Compounds: GSK PKIS; Assays: Nanosyn kinase panel” (2012)

Legend:
[1] = biological target: Serine/threonine-protein kinase MRCK alpha (Homo sapiens) (UniProt Q5VT25); details: at 0.1 µM
[2] = biological target: Serine/threonine-protein kinase MRCK alpha (Homo sapiens) (UniProt Q5VT25); details: at 1 µM
[3] = biological target: Serine/threonine-protein kinase MRCK beta (Homo sapiens) (UniProt Q9Y5S2); details: at 0.1 µM
[4] = biological target: Serine/threonine-protein kinase MRCK beta (Homo sapiens) (UniProt Q9Y5S2); details: at 1 µM
[5] = biological target: Ribosomal protein S6 kinase alpha-5 (Homo sapiens) (UniProt O75582); details: at 0.1 µM
Sequence of Ribosomal protein S6 kinase alpha-5 (Homo sapiens) (O75582 whole entry, looked up): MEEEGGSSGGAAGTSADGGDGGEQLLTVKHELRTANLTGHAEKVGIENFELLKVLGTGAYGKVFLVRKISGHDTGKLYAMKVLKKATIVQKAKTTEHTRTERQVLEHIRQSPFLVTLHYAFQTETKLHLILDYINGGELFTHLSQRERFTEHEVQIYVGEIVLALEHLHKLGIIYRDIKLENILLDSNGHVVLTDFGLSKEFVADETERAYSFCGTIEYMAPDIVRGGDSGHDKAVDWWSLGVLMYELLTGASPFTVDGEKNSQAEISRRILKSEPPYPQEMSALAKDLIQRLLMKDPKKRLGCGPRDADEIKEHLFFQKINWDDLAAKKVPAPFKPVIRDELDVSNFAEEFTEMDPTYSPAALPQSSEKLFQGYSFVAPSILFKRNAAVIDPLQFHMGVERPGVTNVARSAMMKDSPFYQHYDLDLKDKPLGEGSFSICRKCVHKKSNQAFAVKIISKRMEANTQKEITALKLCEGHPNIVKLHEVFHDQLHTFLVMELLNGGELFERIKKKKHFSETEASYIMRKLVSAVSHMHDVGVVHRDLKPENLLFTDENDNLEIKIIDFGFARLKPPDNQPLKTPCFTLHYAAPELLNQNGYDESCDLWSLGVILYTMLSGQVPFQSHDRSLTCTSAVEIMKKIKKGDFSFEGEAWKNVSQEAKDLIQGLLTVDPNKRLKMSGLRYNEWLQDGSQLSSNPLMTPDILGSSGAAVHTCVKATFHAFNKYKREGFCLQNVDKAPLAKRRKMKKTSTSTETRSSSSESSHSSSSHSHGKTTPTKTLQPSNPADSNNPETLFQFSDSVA

[6] = biological target: Ribosomal protein S6 kinase alpha-5 (Homo sapiens) (UniProt O75582); details: at 1 µM
[7] = biological target: Ribosomal protein S6 kinase alpha-4 (Homo sapiens) (UniProt O75676); details: at 0.1 µM
Sequence of Ribosomal protein S6 kinase alpha-4 (Homo sapiens) (O75676 whole entry, looked up): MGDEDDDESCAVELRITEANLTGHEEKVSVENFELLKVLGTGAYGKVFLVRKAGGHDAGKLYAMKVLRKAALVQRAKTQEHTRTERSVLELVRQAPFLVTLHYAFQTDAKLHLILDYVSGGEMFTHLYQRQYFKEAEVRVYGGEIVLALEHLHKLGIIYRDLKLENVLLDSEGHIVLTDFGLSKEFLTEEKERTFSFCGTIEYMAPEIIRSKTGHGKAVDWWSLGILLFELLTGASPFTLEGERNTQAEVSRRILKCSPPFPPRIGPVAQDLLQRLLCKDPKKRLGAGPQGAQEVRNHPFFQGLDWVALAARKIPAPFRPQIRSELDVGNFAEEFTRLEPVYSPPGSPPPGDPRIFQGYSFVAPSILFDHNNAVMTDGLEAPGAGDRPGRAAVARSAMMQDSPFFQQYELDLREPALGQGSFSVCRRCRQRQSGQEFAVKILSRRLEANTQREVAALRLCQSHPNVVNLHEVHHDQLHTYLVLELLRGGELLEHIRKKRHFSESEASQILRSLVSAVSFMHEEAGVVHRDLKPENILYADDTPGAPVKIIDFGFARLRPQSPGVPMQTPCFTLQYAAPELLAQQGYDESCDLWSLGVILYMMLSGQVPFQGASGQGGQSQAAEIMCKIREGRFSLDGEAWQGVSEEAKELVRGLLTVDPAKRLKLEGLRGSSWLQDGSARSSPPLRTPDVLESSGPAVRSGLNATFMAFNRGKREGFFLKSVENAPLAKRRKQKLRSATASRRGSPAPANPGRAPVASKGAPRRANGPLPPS

[8] = biological target: Ribosomal protein S6 kinase alpha-4 (Homo sapiens) (UniProt O75676); details: at 1 µM
[9] = biological target: Ribosomal protein S6 kinase beta-1 (Homo sapiens) (UniProt P23443); details: at 0.1 µM
Sequence of Ribosomal protein S6 kinase beta-1 (Homo sapiens) (P23443 whole entry, looked up): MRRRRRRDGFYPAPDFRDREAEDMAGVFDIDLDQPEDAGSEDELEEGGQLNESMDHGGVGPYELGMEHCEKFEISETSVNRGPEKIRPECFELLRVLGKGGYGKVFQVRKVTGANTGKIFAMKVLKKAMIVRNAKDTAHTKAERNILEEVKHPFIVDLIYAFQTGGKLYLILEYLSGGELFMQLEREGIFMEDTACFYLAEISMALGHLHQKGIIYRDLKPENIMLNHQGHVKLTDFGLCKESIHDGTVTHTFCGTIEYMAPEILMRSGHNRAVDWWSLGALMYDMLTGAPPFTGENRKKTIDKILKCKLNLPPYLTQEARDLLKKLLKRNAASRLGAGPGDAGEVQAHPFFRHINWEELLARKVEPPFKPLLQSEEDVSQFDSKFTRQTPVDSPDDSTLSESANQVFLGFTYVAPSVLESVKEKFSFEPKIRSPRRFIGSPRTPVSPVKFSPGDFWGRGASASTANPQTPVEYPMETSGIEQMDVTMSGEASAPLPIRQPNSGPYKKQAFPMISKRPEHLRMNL

[10] = biological target: Ribosomal protein S6 kinase beta-1 (Homo sapiens) (UniProt P23443); details: at 1 µM
[11] = biological target: T1, 3-phosphoinositide-dependent protein kinase 1 (Homo sapiens) (UniProt O15530); details: at 0.1 µM;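 further: values are mean inhibition of PDK1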
T1 sequence (whole entry): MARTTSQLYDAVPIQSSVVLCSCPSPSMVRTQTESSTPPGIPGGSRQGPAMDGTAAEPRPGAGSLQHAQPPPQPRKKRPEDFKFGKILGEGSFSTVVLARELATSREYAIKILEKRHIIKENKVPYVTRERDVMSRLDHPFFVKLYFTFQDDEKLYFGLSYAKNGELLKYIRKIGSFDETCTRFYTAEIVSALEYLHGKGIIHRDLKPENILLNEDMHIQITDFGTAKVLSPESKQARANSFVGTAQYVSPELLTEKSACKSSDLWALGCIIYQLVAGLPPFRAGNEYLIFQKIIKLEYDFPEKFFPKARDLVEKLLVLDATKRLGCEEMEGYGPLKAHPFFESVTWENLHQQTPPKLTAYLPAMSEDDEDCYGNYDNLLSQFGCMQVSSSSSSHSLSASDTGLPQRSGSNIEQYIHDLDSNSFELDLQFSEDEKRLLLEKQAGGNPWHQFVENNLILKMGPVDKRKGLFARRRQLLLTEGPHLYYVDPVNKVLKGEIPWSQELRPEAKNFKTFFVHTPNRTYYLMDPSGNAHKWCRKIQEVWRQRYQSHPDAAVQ

[12] = biological target: cAMP-dependent protein kinase catalytic subunit alpha (Homo sapiens) (UniProt P17612); details: at 0.1 µM
[13] = biological target: cAMP-dependent protein kinase catalytic subunit alpha (Homo sapiens) (UniProt P17612); details: at 1 µM
[14] = biological target: Protein kinase C alpha type (Homo sapiens) (UniProt P17252); details: at 0.1 µM
[15] = biological target: Protein kinase C alpha type (Homo sapiens) (UniProt P17252); details: at 1 µM
[16] = biological target: Protein kinase C beta type (Homo sapiens) (UniProt P05771); details: at 0.1 µM
[17] = biological target: Protein kinase C beta type (Homo sapiens) (UniProt P05771); details: at 1 µM
[18] = biological target: Protein kinase C eta type (Homo sapiens) (UniProt P24723); details: at 0.1 µM
[19] = biological target: Protein kinase C eta type (Homo sapiens) (UniProt P24723); details: at 1 µM
[20] = biological target: Protein kinase C gamma type (Homo sapiens) (UniProt P05129); details: at 0.1 µM;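 further: values are mean percent inhibition of PKC gamma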

Sequence of Serine/threonine-protein kinase MRCK beta (Homo sapiens) (Q9Y5S2 whole entry): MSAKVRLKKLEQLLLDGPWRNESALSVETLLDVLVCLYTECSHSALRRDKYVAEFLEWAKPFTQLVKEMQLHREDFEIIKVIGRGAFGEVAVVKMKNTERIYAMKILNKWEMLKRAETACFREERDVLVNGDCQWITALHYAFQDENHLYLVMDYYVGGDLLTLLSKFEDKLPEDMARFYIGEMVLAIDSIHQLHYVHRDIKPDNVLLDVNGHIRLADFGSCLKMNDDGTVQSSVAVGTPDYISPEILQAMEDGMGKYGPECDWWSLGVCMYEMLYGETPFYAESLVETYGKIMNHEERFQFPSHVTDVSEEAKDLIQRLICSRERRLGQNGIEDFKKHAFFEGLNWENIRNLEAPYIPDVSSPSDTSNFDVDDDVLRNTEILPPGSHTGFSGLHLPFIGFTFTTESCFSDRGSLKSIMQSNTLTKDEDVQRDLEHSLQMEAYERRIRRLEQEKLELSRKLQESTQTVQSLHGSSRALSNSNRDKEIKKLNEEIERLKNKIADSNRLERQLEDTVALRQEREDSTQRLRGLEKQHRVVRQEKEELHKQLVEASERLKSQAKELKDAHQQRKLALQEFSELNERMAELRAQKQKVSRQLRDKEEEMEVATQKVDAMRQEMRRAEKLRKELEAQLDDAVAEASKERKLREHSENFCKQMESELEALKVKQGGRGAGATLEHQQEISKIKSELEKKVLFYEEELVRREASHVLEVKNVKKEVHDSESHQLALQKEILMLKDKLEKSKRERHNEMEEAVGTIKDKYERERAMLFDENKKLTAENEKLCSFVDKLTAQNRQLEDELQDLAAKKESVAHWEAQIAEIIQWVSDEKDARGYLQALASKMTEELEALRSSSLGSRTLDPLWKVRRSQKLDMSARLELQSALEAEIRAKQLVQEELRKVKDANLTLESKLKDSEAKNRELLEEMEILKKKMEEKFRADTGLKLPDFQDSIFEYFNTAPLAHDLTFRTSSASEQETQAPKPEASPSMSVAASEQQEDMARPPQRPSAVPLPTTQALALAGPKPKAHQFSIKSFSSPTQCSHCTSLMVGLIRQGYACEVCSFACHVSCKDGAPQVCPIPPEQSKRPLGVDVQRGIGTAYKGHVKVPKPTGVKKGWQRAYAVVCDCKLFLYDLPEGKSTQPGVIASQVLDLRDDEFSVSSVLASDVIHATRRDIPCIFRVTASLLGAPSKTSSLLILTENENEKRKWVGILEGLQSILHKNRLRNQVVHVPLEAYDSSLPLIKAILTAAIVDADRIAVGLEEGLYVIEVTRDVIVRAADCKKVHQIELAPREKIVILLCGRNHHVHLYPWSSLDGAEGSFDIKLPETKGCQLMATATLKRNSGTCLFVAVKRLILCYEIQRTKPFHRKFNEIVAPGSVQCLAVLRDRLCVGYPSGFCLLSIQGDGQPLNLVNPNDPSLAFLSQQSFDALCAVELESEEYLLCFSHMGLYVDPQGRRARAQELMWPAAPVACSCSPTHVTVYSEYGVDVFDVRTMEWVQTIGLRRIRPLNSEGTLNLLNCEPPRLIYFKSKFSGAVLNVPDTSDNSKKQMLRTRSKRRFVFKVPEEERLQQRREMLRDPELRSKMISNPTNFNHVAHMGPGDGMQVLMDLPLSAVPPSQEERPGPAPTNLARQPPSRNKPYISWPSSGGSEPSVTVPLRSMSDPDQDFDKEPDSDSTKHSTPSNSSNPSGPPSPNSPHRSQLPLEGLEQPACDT

Row | Structure (SMILES) | inhibition [1] [%] | inhibition [2] [%] | inhibition [3] [%] | inhibition [4] [%] | inhibition [5] [%] | inhibition [6] [%] | inhibition [7] [%] | inhibition [8] [%] | inhibition [9] [%] | inhibition [10] [%] | inhibition [11] [%] | inhibition [12] [%] | inhibition [13] [%] | inhibition [14] [%] | inhibition [15] [%] | inhibition [16] [%] | inhibition [17] [%] | inhibition [18] [%] | inhibition [19] [%] | inhibition [20] [%]
1 | Fc1ccc(-c2nn3ccccc3c2-c2ccncc2)cc1 | 1.08 | 3.93 | 1.99 | 4.92 | 4.62 | 5.97 | 5.06 | 6.2 | 1.21 | 2.15 | 0.82 | 2.55 | 16 | 0.75 | 3.12 | 8.61 | 37.8 | 1.31 | 3.71 | -2.68
2 | CCn1cc(-c2ccnc3[nH]ccc23)c(-c2cccc(NC(=O)Nc3ccc(OCc4ccccc4)cc3)c2)n1 | -4.2 | 4.85 | -0.78 | -0.56 | -0.53 | -2.01 | 1.02 | 0.39 | -0.04 | -0.6 | -1.57 | 4.08 | 5.34 | 1.25 | 2.76 | 0.5 | 1.43 | -2.7 | 1.78 | 0.3
3 | O=S(=O)(CCNCc1ccc(-c2ccc3ncnc(Nc4ccc(OCc5cccc(F)c5)c(Cl)c4)c3c2)o1)c1ccccc1 | -4.06 | 0.31 | 0.71 | -0.02 | 4.86 | 4.66 | 3.43 | 3.05 | 1.88 | 2.98 | 0.78 | 2.48 | 6.82 | 1.39 | 2.12 | 0.95 | 2.13 | 4.07 | 3.1 | 1.93
4 | COc1cc(/C=N/Nc2ncnc3[nH]ncc23)ccc1O | 0.11 | 2.49 | 0.6 | 1.83 | 4.13 | 13.9 | 2.93 | 8.42 | 3.45 | 21.4 | 2.95 | 1.43 | 5.96 | 0.03 | 3.59 | -0.06 | 4.56 | 0.97 | 7.35 | 2.16
5 | CS(=O)(=O)CCNCc1ccc(-c2ccc3ncnc(Nc4ccc(OCc5ccccc5)c(C(F)(F)F)c4)c3c2)o1 | -6.32 | -1.92 | -0.98 | -1.25 | 8.24 | 6.53 | 1.86 | 0.65 | 1.21 | 1.16 | -0.19 | 1.37 | 1.5 | 0.59 | 0.28 | 0.21 | 1.23 | 4.55 | 5.11 | 2.66
6 | CN(C)CCOc1ccc(-c2nc(-c3ccncc3)c(-c3ccc4c(c3)CC/C4=N\O)[nH]2)cc1 | -0.58 | 0.77 | 0.46 | 0.41 | 3.39 | 7.59 | 2.36 | 4.48 | 1.37 | 1.71 | 0.77 | 1.46 | 4.29 | 0.58 | 1.61 | 1.27 | 11.9 | 1.48 | 3.32 | 1.85
7 | CCn1c(-c2nonc2N)nc2ccccc21 | 1.63 | 10.9 | 1.39 | 10.9 | 23.3 | 62.5 | 7.88 | 40.4 | 22.1 | 70.5 | 2.81 | 3.16 | 18.5 | 0.44 | 5.52 | 12.7 | 46.5 | 20.8 | 67.6 | 3.92
8 | CCCN(CCS(C)(=O)=O)Cc1ccc(-c2ccc3ncnc(Nc4ccc(OCc5cccc(F)c5)c(Cl)c4)c3c2)o1 | -1.08 | 0.54 | -0.36 | 0.64 | 7.14 | 6.79 | 1.76 | 1.8 | 1.21 | 1.92 | 1.25 | 0.67 | 1.36 | 0.08 | 1.04 | 0.26 | 0.52 | 2.45 | 3.94 | 1.25
9 | Cc1cccc2c1NC(=O)/C2=N\Nc1ccc(S(N)(=O)=O)cc1 | -1.02 | -1.52 | 1.33 | 2.51 | 2.97 | 4.06 | 1.89 | 3.82 | 1.66 | 2.26 | 2.44 | 1.54 | 2.59 | 0.55 | 5.16 | 0.49 | -1.37 | 4.66 | 3.34 | -3
10 | CS(=O)(=O)CCNCc1coc(-c2ccc3ncnc(Nc4ccc(OCc5ccccc5)cc4)c3c2)c1 | 2.17 | 0.57 | 0.72 | 1.14 | 1.49 | 1.55 | 2.52 | 3.49 | 0.79 | 3.34 | 6.29 | 1.59 | 2.39 | 0.46 | 1.78 | 0.47 | -1 | 4.58 | 3.63 | -2.12
11 | COc1ccc(CNC(=O)c2ccc(-c3cc(-c4nnc(C)o4)ccc3C)cc2)cc1 | 2.98 | 6.58 | 2.16 | 2.99 | 9.25 | 9.58 | 3.89 | 4.66 | 1.64 | 2.15 | 1.94 | 3.14 | 3.15 | 0.19 | 0.76 | 6.66 | 9.43 | -0.12 | 4.73 | 3.1
12 | COC(=O)Nc1nc2ccc(S(=O)(=O)c3ccc(NC(=O)Nc4cc(C(F)(F)F)ccc4F)cc3)cc2[nH]1 | 0.58 | -0.35 | 1.96 | 1.32 | 2.41 | 1.23 | 0.77 | 4.31 | 2.42 | 0.71 | 1.73 | 1.93 | 1.3 | 0.42 | -0.51 | 0.31 | 0.32 | 0.95 | 2.18 | 0.47
13 | COc1ccc(-c2oc3ncnc(N)c3c2-c2ccc(NC(=O)Nc3cc(C(F)(F)F)ccc3F)cc2)cc1 | 0.52 | 6.52 | 0.63 | 1.86 | 5.16 | 16.1 | 4.9 | 24.2 | 11.7 | 68.2 | 1.13 | 3.34 | 4.14 | 0.71 | 1.62 | 3.38 | 6.16 | 6.58 | 5.99 | 1.64
14 | Cc1ccc(O)cc1Nc1ccnc2cc(-c3ccccn3)ccc12 | 0.02 | -2.04 | 1.37 | 0.2 | 4.25 | 3.29 | 0.94 | 2.96 | 1.62 | 1.87 | 3.22 | 1.65 | 0.73 | 0.94 | 1.06 | -0.22 | 0.21 | 4.81 | 3.71 | 5.48
15 | COC(=O)Nc1nc2ccc(Oc3ccc(NC(=O)Nc4cccc(Cl)c4)cc3)cc2[nH]1 | -2.43 | -0.92 | -0.72 | -1.4 | 0.39 | -1.18 | 0.82 | -0.55 | 0.63 | 0.82 | -0.86 | 2.12 | 0.79 | 0.15 | -0.86 | -1.37 | -5.17 | 0.84 | -0.24 | 0.84
16 | Cc1cccc(Nc2ncc(-c3ccccc3)o2)c1 | 7.36 | 8.12 | 0.54 | 4.56 | 2.55 | 6.07 | 1.23 | 8.07 | 1.43 | 3.89 | 1.5 | 12.6 | 13.8 | 0.24 | 3.41 | 3.52 | 5.79 | 2.87 | 0.87 | 3.99
17 | CCCN1CCC(c2ccc(Nc3nc(Nc4cc(F)ccc4C(N)=O)c4cc[nH]c4n3)c(OC)c2)CC1 | 2.45 | 30.4 | 1.71 | 23.3 | 2.89 | 8.65 | 2.82 | 12 | 2.27 | 7.03 | 0.96 | 2.33 | 3.51 | 0.66 | 16.6 | 0.19 | 4.9 | 2.99 | 9.93 | 3.12
18 | [O-][S+]1CCN(Cc2ccc(-c3ccc4ncnc(Nc5ccc(OCc6cccc(F)c6)c(Cl)c5)c4c3)o2)CC1 | -1.31 | -1.3 | -0.28 | -0.43 | 3.5 | 3.71 | 3.38 | 4.98 | 2.86 | 3.84 | 4.4 | 2.27 | 3.13 | 1.17 | 1.29 | -0.91 | 1.67 | 2.12 | 4.25 | 3.03
19 | CCn1c(-c2nonc2N)nc2c(C#CC(C)(C)O)nc(OC[C@H](N)c3ccccc3)cc21 | 11.8 | 36.3 | 3.04 | 26.6 | 3.37 | 17.7 | 3.75 | 20.5 | 4.66 | 33.1 | 0.94 | 81.3 | 82.5 | 3.82 | 32.3 | 32.7 | 67.3 | 97.9 | 97.1 | 8.83
20 | CC(=O)NCc1cccc(C#Cc2cncnc2Nc2ccc(OCc3cccc(F)c3)c(Cl)c2)c1 | 0.23 | -0.33 | 0.09 | 1.09 | -4.98 | -3.7 | 0.45 | 4 | 0.26 | 0.74 | 0.04 | 0.53 | 0.58 | 0.2 | 1.17 | -0.24 | 3.27 | 1.39 | 3.4 | -0.73
21 | Clc1ccc(-c2nn3ncccc3c2-c2ccnc(Nc3ccccc3)n2)cc1 | -0.06 | 0.52 | 0.76 | 1.28 | 0.64 | 2.07 | 1 | 2.91 | 0.57 | -0.24 | 0.53 | 1.67 | 2.52 | 1.23 | -0.09 | 0.65 | 1.93 | -0.59 | -0.77 | -1.17
22 | COc1cc2ncn(-c3cc(OCc4ccccc4C(F)(F)F)c(C(=O)N(C)C)s3)c2cc1OC | 0.01 | 0.75 | -1.11 | 1.24 | -0.57 | -0.4 | 0.13 | 0.89 | -0.55 | -1.48 | 1.17 | 0.88 | 0.93 | -0.03 | 0.21 | 0.35 | -0.32 | 1.66 | 0.73 | -1.33
